Cav32 inh – inhibitors of human Cav3.2 T-type calcium channel | hit rate 4% among 100,000 | AID 449739 | Cav3.2-expressing cells, Fluo-4 calcium fluorescence FDSS; stronger effect = lower value | B-score at 10 µM | O95180;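 active = single-dose well whose peak fluorescence ratio is a statistical outlier from its plate by either plate-standardised score or position-corrected B-score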
CYP2C19 activ – activators of human cytochrome P450 2C19; P33261; recombinant CYP2C19, luciferin-H EGE luminescence; stronger effect = higher value; 0 = fully inhibited enzyme, 1 = untreated enzyme; activation factor at 5 µM; 96,000 tested, under 10 active; AID 1025;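 active = activation factor of at least 2 at 5 µM in the primary screen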;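 also: 0 = wells with 2.5 mM tranylcypromine and 1 = vehicle-only wells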
CYP2C19 inhib – inhibitors of human CYP2C19 | P33261 | CYP2C19 Supersomes, luciferin-H EGE luminescence, 30 min | inhibition, % at 5 µM | hit rate 21% among 96,000 | AID 778;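 active = CYP2C19 inhibition above a set limit at 5 µM in the primary screen, cut at about 50% in these data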;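 also: plate controls were negative control wells for no effect and 2.5 mM tranylcypromine positive control for full effect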
CYP2C9 inhib – blocks human cytochrome P450 2C9; P11712; CYP2C9 Supersomes, luciferin-H conversion, luminescence; inhibition, % at 5 µM; hit rate 20% among 96,000;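 active = blocking of liver enzyme CYP2C9 beyond about 50% at 5 µM, limit read from the data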
CYP2C9 act – CYP2C9 (human) activation | P11712 | recombinant CYP2C9, luciferin-H conversion, luminescence; stronger effect = higher value; factor 1 = untreated enzyme, 0 = blocked | activation factor at 5 µM | hit rate 1.4% among 96,000 | AID 1024;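 active = activation factor of 2 or more for CYP2C9 at a 5 µM dose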;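 also: 0 = sulfaphenazole-blocked wells and 1 = vehicle-only wells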
The depositor's hits bear a star; / = no result shown. Rows were chosen to be rich in hits. Some 27% of all compounds tested hit in one or more screens of this group.

SMILES | Cav32 inh | CYP2C19 activ | CYP2C19 inhib | CYP2C9 inhib | CYP2C9 act
CCCCCn1c(CN2CCN(c3cccc(Cl)c3)CC2)nc2c1c(=O)[nH]c(=O)n2C | -1.5 | 0.6 | 44.1 | 58.7* | 0.4
CC(=O)NC1(c2ccccc2)CCN(c2nc(C)cc(C)n2)CC1 | 1.14 | 0.1 | 93.3* | 96.6* | 0
Cc1ncc(CCl)c2c1OC(C)(C)OC2 | 2.43 | / | / | / | /
C=C(C)CSc1nnc(-c2cc(OC)c(OC)c(OC)c2)n1N | -0.00539 | 0.8 | 21.6 | 28.0 | 0.7
O=C(O/N=C/c1ccc2c(c1)OCO2)c1ccccc1Cl | -0.104 | 0.6 | 39.7 | -26.0 | 1.3
CCCCNC(=O)c1ccc(CS(=O)(=O)c2cccc(C(F)(F)F)c2)o1 | -0.064 | 0.3 | 70.9* | -30.4 | 1.3
Cc1cc(S(=O)(=O)Nc2ccccc2C)ccc1F | -1.28 | / | / | / | /
CC(C)=CC1C=C(C)C(C)C2C(=O)NNC(=O)C12 (stereo not given) | -0.00967 | 0.5 | 51.4* | 10.7 | 0.9
CCN(CC)c1nc2c(s1)C(=O)CC(C)(C)C2 | -0.0916 | 0.5 | 48.1 | -4.5 | 1
CCCCCc1nc2c(C#N)c(-c3ccc(Cl)cc3)ccn2n1 | -1.17 | 0.9 | 12.0 | 57.9* | 0.4
COc1ccccc1NC(=O)CSc1nnc(Cc2cccn2C)n1CCc1ccccc1 | -2.23 | 0.6 | 40.7 | 41.2 | 0.6
Cc1nnc(C)c2c(C)n(-c3ccc(Br)cc3)c(C)c12 | 0.0404 | 0.9 | 8.4 | -15.3 | 1.2
Cc1ccccc1N=C1NC(=O)CS1 | 0.918 | 1 | 1.2 | -4.5 | 1
CC(=O)NCCOc1cccc2cccnc12 | 0.922 | 1.1 | -5.1 | -8.6 | 1.1
CCOC(=O)Nc1cccc(OCC(=O)Nc2ccccc2OCC)c1 | -0.0505 | 0.1 | 87.5* | -32.6 | 1.3
Cn1c(Cn2c(=O)sc3ccccc32)nnc1SCC(=O)Nc1ccccc1F | 0.711 | / | / | / | /
C=CCc1ccc(OCCOCCOc2ccc(C)cc2[N+](=O)[O-])c(OC)c1 | -5.45* | / | / | / | /
Cc1ccc(NC(=O)CC(O)(C(F)(F)F)C(F)(F)F)cc1 | -0.207 | 0.4 | 58.9* | 19.8 | 0.8
CN(Cc1ccccc1)C(=O)[C@H]1CCC(=O)N1Cc1ccco1 | 1.13 | 0.7 | 27.6 | 24.7 | 0.8
COc1ccc(C(=O)c2c(-c3ccsc3)oc3ccc(-c4ccc(OC)cc4)cc23)cc1 | -1.05 | / | / | / | /
O=C(Nc1nc2ccccc2[nH]1)c1ccc(Cl)c(S(=O)(=O)N2CCCC2)c1 | -1.26 | 0.6 | 43.2 | 33.2 | 0.7
Cc1ccc(C(=O)O/N=C/c2c(N3CCOCC3)n(C)c3ccccc23)cc1 | -0.876 | 0.3 | 67.5* | 84.0* | 0.2
Cc1csc(NC(=O)CNC(=O)OCc2ccccc2)n1 | 0.248 | 1 | -0.1 | 0.2 | 1
CCc1ccc(NC(=O)CNS(=O)(=O)c2c(C)noc2C)cc1 | / | 0.6 | 37.1 | 50.7* | 0.5
O=C(Nc1ccc(OC(F)F)c(Cl)c1)c1cccc(OC(F)F)c1 | -2.31 | 0.1 | 88.2* | 11.4 | 0.9
SMILES | Cav32 inh | CYP2C19 activ | CYP2C19 inhib | CYP2C9 inhib | CYP2C9 act
COC(=O)C1=C(C)NC(C)=C(C(=O)OC)C1c1cn(-c2ccccc2)nc1-c1ccco1 | -2.2 | 0.6 | 42.8 | 83.4* | 0.2
O=C(O)CCC1COc2ccccc2O1 (stereo not given) | -0.246 | 1 | -1.6 | 3.0 | 1
CSc1nnc([C@H](C)NC(=O)OC(C)(C)C)o1 | -0.886 | 0.8 | 18.7 | 7.4 | 0.9
CC(=O)C(=Nc1ccccc1Cl)NNc1ccc(Cl)cc1 | -1.76 | / | / | / | /
COC(=O)c1c(N=CN(C)C)c(C#N)c2n1CCCC2 | 0.945 | 1 | 0.3 | -13.5 | 1.1
CCNc1ccc(C(=O)OCC)cc1NC(=O)c1cccc(S(=O)(=O)N2CCOCC2)c1 | 0.954 | 0.6 | 44.8 | 57.5* | 0.4
CCc1nnc(NC(=O)CSc2nc3cccnc3n2Cc2ccccc2)s1 | -0.759 | / | / | / | /
CC1(C)Cc2ccccc2C(NNC(=O)c2ccncc2)=N1 | 0.0189 | 1 | -0.3 | -2.0 | 1
Cc1cccc(Cn2ccc(-c3ccc(Cl)cc3)c(C#N)c2=O)c1 | 0.224 | 0.9 | 14.7 | 31.3 | 0.7
c1cncc(-c2noc(CC3CCCCC3)n2)c1 | -0.905 | 0.2 | 80.5* | -9.2 | 1.1
CCN(CC)S(=O)(=O)c1ccc2c(c1)nc(SCn1nnc3ccccc3c1=O)n2CC | 0.00973 | 0.8 | 19.8 | 68.1* | 0.3
CC(=O)N(Cc1ccco1)C1(C(=O)NC2CCCCC2)CCCCC1 | -0.203 | 1.1 | -11.4 | 3.7 | 1
O=C(CC1NC(=O)NC1=O)Nc1cccc2ccccc12 (stereo not given) | -0.245 | 1 | 3.4 | 5.2 | 0.9
CCCCC(CC)CNC(=O)C1CCCN(S(=O)(=O)c2cnc[nH]2)C1 (stereo not given) | -1.36 | 0 | 100.4* | 92.7* | 0.1
Cc1ccc(SCCNS(=O)(=O)c2ccc(F)cc2)cc1 | -8.68* | 0 | 95.7* | 88.3* | 0.1
CCOC(=O)C1Cc2ccccc2C(=O)O1 (stereo not given) | -0.0469 | 0.8 | 22.5 | 3.9 | 1
CCCNC(=O)c1ccc(-c2nc3ccccc3s2)s1 | / | 0.8 | 20.9 | -3.2 | 1
O=C(O)C1CCCN1S(=O)(=O)c1cccs1 (stereo not given) | 0.891 | 0.7 | 31.9 | 10.0 | 0.9
Cc1occc1-c1nnc(SCC(=O)N2CCc3ccccc32)o1 | 0.14 | 0.3 | 74.3* | 16.1 | 0.8
CCC(=O)Nc1nonc1-c1nc2ccccc2n1CC(C)C | -0.871 | 0.8 | 17.5 | 66.0* | 0.3
Cc1snc(S(=O)(=O)/C(C#N)=N/Nc2ccc(C(F)(F)F)cc2)c1C#N | -6.4* | 0.8 | 17.1 | 94.5* | 0.1
O=S(=O)(c1cccc(-c2nnc(SCc3ccc(Cl)cc3)o2)c1)N1CCCCC1 | -2.67 | 0.3 | 69.4* | 87.3* | 0.1
O=C(NCCN1C(=O)C2C3C=CC(C3)C2C1=O)Nc1ccccc1O (stereo not given) | -0.189 | 0.2 | 76.9* | 17.3 | 0.8
CCOC(=O)c1c(C)[nH]c(C(=O)CSc2nnnn2-c2ccccc2)c1C | -0.0104 | 0.9 | 9.8 | -7.5 | 1.1
Cc1nnsc1C(=O)NNS(=O)(=O)c1ccccc1 | 0.0691 | 1.1 | -12.9 | 3.6 | 1
CC(C)(C)NC(=O)c1ccnc(C(C)(C)C)c1 | 0.289 | 0.5 | 52.3* | -3.0 | 1
Cc1ccccc1-n1ccnc1SCC(=O)O | -0.0355 | 0.8 | 22.6 | 27.1 | 0.7
CC1CCc2nn(CC(=O)NC3CCCC(C)C3C)cc2C1 (stereo not given) | -0.763 | 1 | 2.4 | 3.1 | 1
COc1ccc(NC(=O)[C@@H]2[C@@H]3C(=O)N(C4CCCCC4)C(=O)[C@@H]3C3c4ccccc4C=CN32)cc1 (stereo not given in full) | / | 0.5 | 45.9 | 57.4* | 0.4
